# Targets with a hit are over-represented here; the source holds about 7,900 in all. About 0.6% of all pairs of compound and target were hits. A number with no mark means an inactive call.
# Assays:
# Test in all cases: log2 fold change, soluble protein after heating vs DMSO (PISA); higher = thermal stabilisation; K562 cells, 10 uM, 30 min; active = over 0.2 and 3.5 SD of the protein, either way, in both replicates (recomputed)
# erlotinib = compound: C#Cc1cccc(Nc2ncnc3cc(OCCOC)c(OCCOC)cc23)c1 [erlotinib]
# Procedure, shortened: (§1)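 Aliquots of K562 cells (2×10^6 cells/mL) treated with 10 μM compound for 30 min were heated for 3 min over 48°C-58°C. After pooling and extraction in PBS with 0.5% NP-40 at 4°C, soluble protein from a 21,000xg, 90 min spin was quantified by TMTpro 16plex LC-MS/MS with channel sums equalised. Thermal stability is expressed against control samples, from duplicates, as a log2 fold change.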
# [1] = compound: C/C(=N\NC(=O)C1=CC(=CC=C1)S(=O)(=O)N2CCOCC2)/C3=C(C=CC(=C3)Cl)O
# Procedure, shortened: as §1
# [2] = compound: C1=CC(=C(C=C1Cl)C2=NC3=NC=CN=C3C(=N2)NC4=CC=NC=C4)F
# Procedure, shortened: as §1
# [3] = compound: C1=CC(=CC=C1C2=NC3=C(N2)C=C(C=C3)C(=O)N)OC4=CC=C(C=C4)Cl
# Procedure, shortened: as §1
# [4] = compound: C1=CC2=C(C=CC(=C2)/C=C\3/C(=O)NC(=NCC4=CC=CS4)S3)N=C1
# Procedure, shortened: as §1
# [5] = compound: C1=CC2=NC=CN=C2C=C1/C=C/3\C(=O)NC(=O)S3
# Procedure, shortened: as §1
# [6] = compound: C1=CC=C(C=C1)C2=NC(=C(N2)C3=CC=NC=C3)C4=CC(=C(C=C4)Cl)O
# Procedure, shortened: as §1
# [7] = compound: C1=CC=C2C(=C1)C3=NNC4=CC=CC(=C43)C2=O
# Procedure, shortened: as §1
# [8] = compound: C1CCN(C1)C(=O)NC2=CC=CC(=C2)NC3=NC=C(C(=N3)NCCC4=CN=CN4)Br
# Procedure, shortened: as §1
# [9] = compound: C1CN(CCC1(CC2=CC=C(C=C2)Cl)N)C3=NC=NC4=C3C=CN4
# Procedure, shortened: as §1
# IRAK-1-4 Inhibitor I = compound: C1COCCN1CCN2C3=CC=CC=C3N=C2NC(=O)C4=CC(=CC=C4)[N+](=O)[O-] [IRAK-1-4 Inhibitor I]
# Procedure, shortened: as §1
# ibrutinib = compound: C=CC(=O)N1CCC[C@@H](n2nc(-c3ccc(Oc4ccccc4)cc3)c3c(N)ncnc32)C1 [ibrutinib]
# Procedure, shortened: as §1
# [10] = compound: CC(=O)c1cnc2ccc(-c3cc(Cl)c(O)c(Cl)c3)nc2c1N[C@H]1CC[C@H](CN(C)C)CC1
# Procedure, shortened: as §1
# ralimetinib = compound: CC(C)(C)Cn1c(N)nc2ccc(-c3[nH]c(C(C)(C)C)nc3-c3ccc(F)cc3)nc21 [ralimetinib]
# Procedure, shortened: as §1
# [11] = compound: CC(C)(O)CC(=O)NCCn1ccc2ncnc(Nc3ccc(Oc4cccc(C(F)(F)F)c4)c(Cl)c3)c21
# Procedure, shortened: as §1
# [12] = compound: CC(C)C1=C2N=C(C=C(N2N=C1)NCC3=CC=CC=C3)NCCCCCCN
# Procedure, shortened: as §1
# [13] = compound: CC(C)C[C@@H](C=O)NC(=O)[C@H](CC(C)C)NC(=O)[C@H](CC(C)C)NC(=O)OCc1ccccc1
# Procedure, shortened: as §1
# pinometostat = compound: CC(C)N(C[C@H]1O[C@@H](n2cnc3c(N)ncnc32)[C@H](O)[C@@H]1O)[C@H]1C[C@@H](CCc2nc3cc(C(C)(C)C)ccc3[nH]2)C1 [pinometostat]
# Procedure, shortened: as §1
# [14] = compound: CC1=C(C(CC(=O)N1)C2=CC=C(C=C2)C(F)(F)F)C(=O)NC3=C(C=C4C(=C3)C=NN4)F
# Procedure, shortened: as §1
# [15] = compound: CC1=C(C2=C(C=C1)C(=O)C3=CC=CC=C3N2CCCN)C
# Procedure, shortened: as §1
# Sequence of UniProt P17568 (P17568 whole entry, looked up): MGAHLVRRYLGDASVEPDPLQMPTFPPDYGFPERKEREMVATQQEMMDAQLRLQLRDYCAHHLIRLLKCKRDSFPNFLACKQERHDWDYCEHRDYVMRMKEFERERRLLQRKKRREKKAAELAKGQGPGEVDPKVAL
# Sequence of UniProt Q9NXX6 (Q9NXX6 whole entry, looked up): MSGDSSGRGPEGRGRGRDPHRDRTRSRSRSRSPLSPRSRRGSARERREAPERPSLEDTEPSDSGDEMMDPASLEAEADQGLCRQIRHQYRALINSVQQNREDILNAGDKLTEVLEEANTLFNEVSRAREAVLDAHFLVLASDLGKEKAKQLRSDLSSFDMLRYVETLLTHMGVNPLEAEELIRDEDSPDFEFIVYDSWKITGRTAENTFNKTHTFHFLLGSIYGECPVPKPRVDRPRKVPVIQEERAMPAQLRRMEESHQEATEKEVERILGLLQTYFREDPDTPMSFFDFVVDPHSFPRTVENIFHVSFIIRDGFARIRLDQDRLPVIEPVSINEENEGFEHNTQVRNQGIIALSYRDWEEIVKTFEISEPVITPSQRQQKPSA
# Sequence of UniProt O14950 (O14950 whole entry, looked up): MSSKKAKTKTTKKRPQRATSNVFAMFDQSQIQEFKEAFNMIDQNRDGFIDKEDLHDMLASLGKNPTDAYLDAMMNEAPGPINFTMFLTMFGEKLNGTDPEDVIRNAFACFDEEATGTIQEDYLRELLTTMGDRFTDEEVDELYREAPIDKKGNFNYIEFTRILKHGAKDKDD
# Sequence of UniProt Q330K2 (Q330K2 whole entry, looked up): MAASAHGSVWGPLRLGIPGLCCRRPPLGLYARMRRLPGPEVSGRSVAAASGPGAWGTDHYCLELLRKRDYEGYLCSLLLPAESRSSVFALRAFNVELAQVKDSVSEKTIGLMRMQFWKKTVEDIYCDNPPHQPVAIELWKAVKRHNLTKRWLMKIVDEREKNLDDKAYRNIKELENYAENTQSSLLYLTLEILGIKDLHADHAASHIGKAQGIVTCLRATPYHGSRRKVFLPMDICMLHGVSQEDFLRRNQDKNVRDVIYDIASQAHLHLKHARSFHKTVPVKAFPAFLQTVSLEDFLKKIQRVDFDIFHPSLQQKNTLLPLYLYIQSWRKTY
# Sequence of UniProt O95182 (O95182 whole entry, looked up): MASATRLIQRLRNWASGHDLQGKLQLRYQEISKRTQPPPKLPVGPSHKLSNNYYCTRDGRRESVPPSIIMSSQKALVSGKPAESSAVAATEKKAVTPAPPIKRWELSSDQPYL
# Sequence of UniProt P55209 (P55209 whole entry, looked up): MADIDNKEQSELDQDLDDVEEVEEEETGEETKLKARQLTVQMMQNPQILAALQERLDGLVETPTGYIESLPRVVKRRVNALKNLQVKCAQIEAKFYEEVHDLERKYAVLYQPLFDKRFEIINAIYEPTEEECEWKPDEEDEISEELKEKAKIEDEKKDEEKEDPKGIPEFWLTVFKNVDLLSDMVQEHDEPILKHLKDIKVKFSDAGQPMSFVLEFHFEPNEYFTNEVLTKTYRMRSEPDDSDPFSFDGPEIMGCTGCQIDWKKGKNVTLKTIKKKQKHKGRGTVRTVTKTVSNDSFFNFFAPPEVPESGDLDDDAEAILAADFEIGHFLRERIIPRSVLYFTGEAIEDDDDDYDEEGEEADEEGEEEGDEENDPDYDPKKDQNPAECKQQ
# Sequence of UniProt P52701 (P52701 whole entry, looked up): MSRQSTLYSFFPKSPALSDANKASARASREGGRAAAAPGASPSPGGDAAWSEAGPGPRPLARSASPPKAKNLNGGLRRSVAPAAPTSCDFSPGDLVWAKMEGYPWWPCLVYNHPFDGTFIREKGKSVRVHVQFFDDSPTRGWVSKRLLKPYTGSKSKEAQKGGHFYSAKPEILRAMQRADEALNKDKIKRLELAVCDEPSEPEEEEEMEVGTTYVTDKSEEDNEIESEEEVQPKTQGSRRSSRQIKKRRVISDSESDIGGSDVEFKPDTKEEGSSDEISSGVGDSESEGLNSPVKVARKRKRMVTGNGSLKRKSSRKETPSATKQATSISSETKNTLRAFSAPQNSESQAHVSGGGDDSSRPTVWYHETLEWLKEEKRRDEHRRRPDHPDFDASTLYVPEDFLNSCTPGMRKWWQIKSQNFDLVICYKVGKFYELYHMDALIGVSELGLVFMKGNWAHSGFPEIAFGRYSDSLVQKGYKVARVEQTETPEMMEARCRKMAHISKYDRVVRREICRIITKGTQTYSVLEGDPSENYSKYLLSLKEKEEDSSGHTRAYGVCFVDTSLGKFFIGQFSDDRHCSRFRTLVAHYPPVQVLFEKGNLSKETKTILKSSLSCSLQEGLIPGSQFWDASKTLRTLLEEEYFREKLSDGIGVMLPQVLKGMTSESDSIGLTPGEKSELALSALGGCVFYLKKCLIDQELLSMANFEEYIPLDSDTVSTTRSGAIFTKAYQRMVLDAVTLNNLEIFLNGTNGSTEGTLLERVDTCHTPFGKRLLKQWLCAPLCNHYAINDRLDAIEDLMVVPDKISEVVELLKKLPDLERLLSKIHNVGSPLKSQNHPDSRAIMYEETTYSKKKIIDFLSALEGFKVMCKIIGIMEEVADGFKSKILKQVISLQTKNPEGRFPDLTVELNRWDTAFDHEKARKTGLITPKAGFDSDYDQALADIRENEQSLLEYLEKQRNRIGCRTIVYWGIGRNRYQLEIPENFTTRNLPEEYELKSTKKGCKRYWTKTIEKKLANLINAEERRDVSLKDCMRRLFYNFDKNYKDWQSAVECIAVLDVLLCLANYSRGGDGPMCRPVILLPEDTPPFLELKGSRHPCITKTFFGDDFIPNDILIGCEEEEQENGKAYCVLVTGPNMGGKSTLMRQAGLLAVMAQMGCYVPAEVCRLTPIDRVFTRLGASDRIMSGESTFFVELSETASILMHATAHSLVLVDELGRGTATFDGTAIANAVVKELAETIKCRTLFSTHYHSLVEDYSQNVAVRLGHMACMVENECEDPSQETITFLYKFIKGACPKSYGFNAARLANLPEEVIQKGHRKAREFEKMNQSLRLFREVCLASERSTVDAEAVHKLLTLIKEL
# Sequence of UniProt Q9Y2X3 (Q9Y2X3 whole entry, looked up): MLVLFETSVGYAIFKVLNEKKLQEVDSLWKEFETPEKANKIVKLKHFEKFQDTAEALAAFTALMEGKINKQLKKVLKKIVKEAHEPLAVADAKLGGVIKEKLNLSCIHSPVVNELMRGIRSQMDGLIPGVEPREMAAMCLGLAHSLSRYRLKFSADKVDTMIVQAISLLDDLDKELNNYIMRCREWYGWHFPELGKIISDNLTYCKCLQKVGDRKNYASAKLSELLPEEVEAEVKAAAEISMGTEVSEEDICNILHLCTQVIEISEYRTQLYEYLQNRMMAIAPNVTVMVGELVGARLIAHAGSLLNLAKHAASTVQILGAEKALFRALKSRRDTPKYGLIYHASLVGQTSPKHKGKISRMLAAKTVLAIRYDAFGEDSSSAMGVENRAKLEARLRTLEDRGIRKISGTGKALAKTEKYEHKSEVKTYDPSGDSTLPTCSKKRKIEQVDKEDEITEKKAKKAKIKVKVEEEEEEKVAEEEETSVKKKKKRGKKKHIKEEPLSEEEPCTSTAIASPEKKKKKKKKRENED
# Sequence of UniProt P22059 (P22059 whole entry, looked up): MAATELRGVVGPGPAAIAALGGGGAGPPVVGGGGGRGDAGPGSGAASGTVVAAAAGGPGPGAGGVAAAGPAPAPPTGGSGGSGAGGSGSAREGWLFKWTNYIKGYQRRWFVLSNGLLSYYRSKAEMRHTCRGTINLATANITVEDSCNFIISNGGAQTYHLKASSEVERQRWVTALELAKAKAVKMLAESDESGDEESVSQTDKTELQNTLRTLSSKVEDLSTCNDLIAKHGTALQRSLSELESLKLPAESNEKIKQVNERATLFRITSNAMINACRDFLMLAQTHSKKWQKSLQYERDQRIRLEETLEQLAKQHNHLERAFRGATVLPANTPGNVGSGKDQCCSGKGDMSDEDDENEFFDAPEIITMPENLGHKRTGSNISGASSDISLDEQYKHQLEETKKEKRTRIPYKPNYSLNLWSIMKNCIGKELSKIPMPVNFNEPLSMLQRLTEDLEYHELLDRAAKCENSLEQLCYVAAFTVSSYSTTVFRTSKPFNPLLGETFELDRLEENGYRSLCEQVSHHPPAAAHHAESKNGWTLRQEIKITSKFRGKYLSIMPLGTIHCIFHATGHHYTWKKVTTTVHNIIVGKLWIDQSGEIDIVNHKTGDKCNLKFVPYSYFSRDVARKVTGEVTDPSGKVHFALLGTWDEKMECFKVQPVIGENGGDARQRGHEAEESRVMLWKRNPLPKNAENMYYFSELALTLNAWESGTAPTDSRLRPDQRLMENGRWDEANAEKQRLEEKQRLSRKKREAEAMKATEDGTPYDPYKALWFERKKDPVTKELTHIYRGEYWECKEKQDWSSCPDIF
# Sequence of UniProt Q15738 (Q15738 whole entry, looked up): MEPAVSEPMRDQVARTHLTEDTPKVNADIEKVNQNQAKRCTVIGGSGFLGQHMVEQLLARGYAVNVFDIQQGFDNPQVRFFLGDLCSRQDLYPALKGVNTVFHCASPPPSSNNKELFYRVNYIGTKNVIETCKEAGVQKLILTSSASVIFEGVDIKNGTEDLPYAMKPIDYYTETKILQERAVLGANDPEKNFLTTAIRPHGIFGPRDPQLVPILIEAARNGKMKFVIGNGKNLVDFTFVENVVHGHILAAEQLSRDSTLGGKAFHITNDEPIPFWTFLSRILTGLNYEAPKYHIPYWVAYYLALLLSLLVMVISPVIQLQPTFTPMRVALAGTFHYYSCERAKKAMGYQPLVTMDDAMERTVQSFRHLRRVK
Target,log2 fold change (erlotinib),log2 fold change [1],log2 fold change [2],log2 fold change [3],log2 fold change [4],log2 fold change [5],log2 fold change [6],log2 fold change [7],log2 fold change [8],log2 fold change [9],log2 fold change (IRAK-1-4 Inhibitor I),log2 fold change (ibrutinib),log2 fold change [10],log2 fold change (ralimetinib),log2 fold change [11],log2 fold change [12],log2 fold change [13],log2 fold change (pinometostat),log2 fold change [14],log2 fold change [15]
OSBP (UniProt P22059),-0.059,0.111,0.063,0.109,-0.009,0.019,-0.027,-0.042,-0.001,0.013,0,-0.067,-0.029,-0.009,-0.076,0.091,0.017,-0.002,-0.052,0.024
NSMCE4A (UniProt Q9NXX6),-0.044,0.028,-0.002,0.072,0.182,-0.138,-0.031,-0.192,0.056,0.117,0.077,-0.116,-0.059,0.051,0.003,0.252,0.008,0,-0.052,-0.124
NOP58 (UniProt Q9Y2X3),-0.013,0.001,-0.332,-0.001,-0.043,0.034,-0.055,-0.126,-0.156,-0.143,-0.06,0.039,-0.117,-0.008,0.06,0.052,0.117,0.128,-0.035,-0.029
NSDHL (UniProt Q15738),-0.007,0.107,0.047,0.021,0,-0.149,0.065,0.059,-0.039,-0.005,0.004,0.193,-0.049,-0.01,0.173,-0.084,-0.024,-0.078,-0.021,0.056
NAP1L1 (UniProt P55209),-0.021,0.006,0.036,0.035,-0.048,0.066,0.026,-0.018,-0.02,0.07,0.04,-0.041,-0.012,-0.003,0.021,0.017,0.021,-0.029,0.105,0.004
MRPS31 (UniProt Q92665),0.003,0.001,-0.032,0.105,-0.004,0.023,0.048,0.064,0.003,-0.066,-0.057,0.014,-0.073,-0.005,-0.032,-0.086,0.057,0.034,0.026,-0.14
MSH6 (UniProt P52701),0.286,0.224,0.096,0.002,0.167,0,0.102,0.137,-0.095,-0.143,-0.18,-0.088,-0.121,-0.024,-0.299,-0.544,0.039,-0.005,0.053,0.884 (active)
MYL12B (UniProt O14950),0.016,0.091,0.02,0.006,-0.072,-0.019,0.157,0.023,-0.045,0.005,0.047,0.043,0.067,0.143,-0.013,0.005,-0.015,0.011,-0.045,-0.004
NDUFA7 (UniProt O95182),-0.001,-0.033,0.085,0.078,-0.003,0.021,0,0.036,0.005,0.01,0.169,0.024,-0.014,-0.017,-0.192,-0.063,0.158,0.074,0.038,0.033
NUP107 (UniProt P57740),-0.05,0.004,-0.128,0.063,0.04,0.065,-0.037,-0.192,-0.145,-0.005,-0.054,-0.152,-0.035,0.035,0.023,-0.005,0.089,0.165,0.062,-0.052
MRPS5 (UniProt P82675),-0.077,0.038,0.009,0.193,0.007,-0.008,0.027,0.158,-0.035,-0.085,-0.071,0.057,-0.019,0,-0.088,-0.083,0.078,0.056,-0.112,-0.207
NDUFAF6 (UniProt Q330K2),0.028,-0.009,0.059,0.058,0.071,0.12,0.065,-0.051,0.049,0.074,0.129,-0.044,-0.107,0.039,-0.214,-0.235,0.083,-0.132,0.091,-0.109
MRPS33 (UniProt Q9Y291),0.023,-0.018,-0.129,0.021,0.019,0.032,-0.043,0.018,0.026,-0.133,-0.006,0.022,-0.004,-0.038,-0.069,-0.034,0.122,0.096,0.096,-0.158
NUDT1 (UniProt P36639),0.164,-0.018,0.135,-0.068,0,-0.032,0.055,0.187,-0.009,1.01 (active),0.025,0.943 (active),0.816 (active),1.69 (active),-0.263,0.946 (active),-0.082,-0.017,-0.069,0.074
NDUFB7 (UniProt P17568),-0.027,0.015,0.038,0.04,-0.011,0.061,0.031,-0.007,0.037,0.041,0.012,0.008,0.007,0.079,-0.034,-0.002,-0.055,-0.017,0.014,0.004
NIBAN1 (UniProt Q9BZQ8),0.014,0.103,-0.022,0.017,0.058,-0.009,-0.005,-0.047,-0.017,-0.06,-0.125,0,-0.163,0.084,-0.07,-0.277 (active),0.037,0.068,-0.002,0.02

# Source: the supplement of paper PMC10849652
